Assay outcomes as filed in PubChem.
TRHR ag = qHTS for Small Molecule Agonists and Allosteric Enhancers of Human TRH Receptor: Primary Screen for Agonists | activation, % at 2 µM | TRHR cells, calcium flux fluo-8, FDSS agonist mode | actives 0.18% (n = 360,000) | AID 493084, 2011 | Thyrotropin-releasing hormone receptor (Homo sapiens), P34981; note: 0% is about no effect
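In this calcium-flux screen, cells bearing human TRHR are dye-loaded with fluo-8, baselined for 10 cycles, then exposed to library compounds; positive kinetic calcium responses during the agonist phase mark hits, with TRH as control.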
D1 ag = Allosteric Agonists of the Human D1 Dopamine Receptor: qHTS. HEK293 T-REx D1 cells, calcium flux, agonist mode. D(1A) dopamine receptor (Homo sapiens), P21728. AID 504660, 2011. actives 1% (n = 360,000). activation, % at 2 µM; note: 0% is about no effect
Target sequence (P21728 whole entry, looked up): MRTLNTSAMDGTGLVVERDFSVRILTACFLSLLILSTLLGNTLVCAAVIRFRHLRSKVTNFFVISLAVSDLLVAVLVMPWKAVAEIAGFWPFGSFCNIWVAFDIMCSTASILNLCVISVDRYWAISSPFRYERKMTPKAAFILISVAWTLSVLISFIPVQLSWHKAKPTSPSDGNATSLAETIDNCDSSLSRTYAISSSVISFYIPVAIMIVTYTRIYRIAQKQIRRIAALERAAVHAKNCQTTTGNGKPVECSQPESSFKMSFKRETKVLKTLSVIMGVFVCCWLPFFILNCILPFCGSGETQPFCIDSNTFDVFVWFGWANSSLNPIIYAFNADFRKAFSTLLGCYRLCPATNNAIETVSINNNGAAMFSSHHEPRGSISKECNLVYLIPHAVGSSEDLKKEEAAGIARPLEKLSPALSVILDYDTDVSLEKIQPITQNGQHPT
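Agonism was scored from calcium flux recorded over 180 s (1 read/s) after pintool compound addition, following a 10-cycle baseline. Cells were inducible force-coupled HEK293 TREx D1, plated overnight at 30 C and loaded with no-wash calcium dye.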
D1 antag = Antagonist of Human D 1 Dopamine Receptor: qHTS | D(1A) dopamine receptor (Homo sapiens), P21728 | HEK293 TREx D1 cells, calcium flux, dopamine EC80; stronger effect = lower value | activity change, negative = inhibition, % at 10 µM | actives 3.2% (n = 360,000); in the data active = activity change below about -30%; note: % is set by controls: 0 for no effect and ±100 for the full control effect
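Tetracycline-induced HEK293 Trex D1 cells, force-coupled to calcium, dye-loaded; compounds added and read 180 s, then EC80 dopamine added and calcium flux tracked kinetically another 180 s.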
TRHR PAM = qHTS for Small Molecule Agonists and Allosteric Enhancers of Human TRH Receptor: Primary Screen for Enhancers. Thyrotropin-releasing hormone receptor (Homo sapiens), P34981. TRHR cells, fluo-8 calcium fluorescence, EC20 TRH enhancement. enhancement, % at 2 µM. actives 0.66% (n = 360,000); in the data active = enhancement above about 30%; note: 0% is about no effect
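Enhancer read-out: after compound pinning and an initial kinetic agonist-mode read, an EC20 of TRH (10 nM final) was injected and fluo-8 calcium signal (Ex 480/Em 530) followed at 1 s/cycle for 100 cycles in TRHR-expressing cells.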
D1 PAM = Potentiators of Human D1 Dopamine Receptor: qHTS; HEK293 TREx D1 cells, calcium flux, dopamine EC20 potentiation; potentiation, % at 10 µM; D(1A) dopamine receptor (Homo sapiens), P21728; actives 0.036% (n = 360,000); AID 504651, 2011; in the data active = potentiation above about 30%; note: 0% is about no effect
Numbers without * were called inactive; · = no result shown. Only some compounds are listed: those with a hit (about 4.6% of all), similar ones and a draw of the others. Cut-off read from the data, not from the text of the source, unless noted: active = activation above about 30%; inactive = the rest.

SMILES	TRHR ag	D1 ag	D1 antag	TRHR PAM	D1 PAM
Clc1ccc2c(c1)CNc1c(ncnc1N1CCOCC1)O2	-1	3	-43*	0	-9
CC(=O)Nc1cccc(-c2nc3ccccc3o2)c1	2	4	25	1	2
CCc1ccc(Nc2ccc(C(N)=O)cc2[N+](=O)[O-])cc1	0	1	-40*	0	-4
COc1ccc(S(=O)(=O)c2c(C(=O)c3ccc(C)c(C)c3)cnc3ccc(C)cc23)cc1	1	9	10	-3	-2
Cc1ccc(F)c(NC(=O)Nc2ccc3snnc3c2)c1	2	13	-27	-2	-3
Cc1ccc(NC(=O)c2ccc(S(=O)(=O)N3CCC(C)CC3)cc2)cc1	0	0	-39*	4	-5
Cc1ccc(O)c(NC(=O)c2ccc(Br)c(S(=O)(=O)N3CCCCC3)c2)c1	-1	14	-58*	-1	-2
CCOc1ccc(N(CC(=O)Nc2ccc(C)c(C)c2)S(=O)(=O)c2c(C)noc2C)cc1	0	3	-10	-10	-3
COc1ccccc1N1CCN(S(=O)(=O)c2cn(C)c(=O)n(C)c2=O)CC1	0	0	-36*	0	-13
O=C(Nc1ccccn1)C1CCN(S(=O)(=O)c2ccc3c(c2)OCCCO3)CC1	0	11	-3	3	-9
CCN(C(=O)c1cc(S(=O)(=O)N2CCc3ccccc32)cn1C)c1cccc(C)c1	0	0	-8	15	-4
O=S(=O)(c1ccc2c(c1)OCCO2)N1CCN(S(=O)(=O)c2ccccc2OC(F)(F)F)CC1	1	7	-25	1	-3
CCOc1ccc(CCNC(=O)c2cccc(-n3c(C)nc4cccnc43)c2)cc1	-1	9	-3	7	-2
CN(C)/N=C/c1ccc(Sc2ccccc2[N+](=O)[O-])o1	-2	2	-33*	-2	-6
COc1ccc(CCn2c(-c3ccccc3)nc3c(c(=O)c4ccccc4n3C)c2=O)cc1	0	1	-8	4	-8
Cc1cccc(OCC(=O)NCCc2nc3ccccc3[nH]2)c1C	0	1	-5	3	-2
O=C(CN1CCN(C(=O)CCC(=O)N2CCC(c3ccccc3)=N2)CC1)Nc1ccc(F)cc1	0	4	-41*	-2	-6
Cc1ccc(N2CCN(C(=S)Nc3ccc(Cl)cc3)CC2)cc1	1	4	-4	10	-2
CC(=O)Nc1nc(-c2ccc([N+](=O)[O-])cc2)cs1	0	-1	-9	3	-5
Cc1cc(C)c(S(=O)(=O)NCC(c2cccs2)S(=O)(=O)c2ccccc2)c(C)c1 (stereo not drawn)	0	22	·	2	-4
CCc1ccccc1NC(=O)C1CCCN(c2cnccn2)C1 (stereo not drawn)	-1	0	-5	16	3
CCOc1ccc(NC(=O)NCc2cccn2C)cc1	0	0	-42*	-8	-6
CCOc1ccccc1C(=O)NCC(=O)Nc1ccc(-c2ccccc2)cc1	1	0	5	6	-2
Cc1nn(S(=O)(=O)c2ccc(C(C)C)cc2)c(C)c1S(=O)(=O)N1CCCCCC1	0	2	1	23	0
CC1CN(C(=O)N2CCC(C(=O)NC3CCCCCC3)CC2)c2cc(Cl)ccc2O1 (stereo not drawn)	0	-1	-26	-6	-3
SMILES	TRHR ag	D1 ag	D1 antag	TRHR PAM	D1 PAM
CCOc1ccc(C(=O)Nc2ccc(N3CCN(C)CC3)cc2)cc1Br	0	4	-35*	-11	-8
COC(=O)CN1C(=S)N(c2ccc(Cl)cc2)C(=O)C1CC(=O)Nc1ccc(F)cc1 (stereo not drawn)	0	16	-10	4	-6
C#CCOCCOCCOCCNc1nc(N2CCN(C(=O)CCCCCCCCCCNC(=O)[C@H](CCCN=C(N)N)n3cc(C[C@@H](C)CC)nn3)CC2)nc(N2CCN(C(=O)CCCCCCCCCCNC(=O)[C@@H]([C@H](C)CC)n3cc(CCCCCN)nn3)CC2)n1	0	6	15	2	35*
CC1=C(C(=O)OCC(Cl)(Cl)Cl)N2C(=O)C(NC(=O)Cc3ccccc3)C2SC1 (stereo not drawn)	-1	26	-34*	4	-10
N#Cc1c(-n2ncnc2-c2ccccc2Cl)sc2c1CCCCC2	-1	0	-35*	-2	3
CC(=O)Nc1ccc(S(=O)(=O)Nc2ccc3c(c2)CCC3)cc1	-1	52*	-56*	27	-8
Cc1c(C(=O)NCc2ccc(F)cc2)sc2nc(-c3ccc(F)cc3)cn12	0	4	-50*	0	-5
CCN(CC(=O)NCCc1ccccc1)S(=O)(=O)c1ccc(Br)cc1	1	6	-37*	0	-1
COC(=O)CC1Oc2ccccc2-n2cc(-c3ccc(F)cc3)nc21 (stereo not drawn)	-1	3	6	-3	-4
O=C1C2C(c3cccc(/C=C/c4ccccc4)c3)CC=CC2C(c2ccc3ccccc3c2)N1Cc1ccccc1 (stereo not drawn)	0	5	-42*	-2	-2
COc1ccc(NC(=O)CSc2nc3c(oc4ccccc43)c(=O)n2-c2ccccc2)cc1OC	0	-1	17	19	-5
Cc1cc2c(s1)c1cnn(Cc3ccc(Br)cc3F)c(=O)c1n2C	0	2	-17	0	-5
CCCCNC(=O)CCc1c(C)nc2cc(-c3ccccc3)nn2c1C	0	1	-24	-1	-4
CC(=O)N1CCCc2cc(S(=O)(=O)N(C)CC(=O)Nc3ccc(F)c(Cl)c3)ccc21	-1	10	-13	0	-4
CNc1nc(Nc2ccc(C(C)=O)cc2)nc(OC(C(F)(F)F)C(F)(F)F)n1	1	11	-31*	3	-7
CCN(CC)C(=O)CS(=O)(=O)CC(=O)Nc1cc(OCCOC)c(Cl)cc1Cl	-1	1	-55*	-1	1
Cc1cc(Cl)cc(C)c1OCCOCCNCc1ccccc1	1	31*	-5	-7	-6
Cc1ccc2nc(/C(C#N)=C/c3ccc(-c4ccc(F)cc4F)o3)[nH]c2c1	52*	219*	1	-4	8
O=C(Nc1ccc(C(=O)c2ccccc2)cc1)c1ccccc1	1	8	9	-6	-16
O=C(CCCN1C(=O)c2ccccc2C1=O)Oc1ccc(F)cc1	0	0	-32*	1	-6
Oc1ccc(Cl)cc1CNCc1ccc(F)cc1	6	60*	-16	2	-8
CCOc1ccc(N/C(SC)=C(/C#N)C(N)=O)cc1	2	1	-52*	-2	9
Cc1ccc(N(C)C(=O)Cn2cnc3onc(-c4ccc(F)cc4)c3c2=O)cc1C	1	0	2	13	6
